Assay [1] has as its target Acetylcholinesterase (Homo sapiens) (UniProt P22303). The assay can be described thus: Acetylcholinesterase (AChE) small molecule antagonists: colormetric cell-based qHTS assay (AID 1347395). Also: nearly all actives have a fitted effect of over 30% in size. Also: potency is read from the fitted curve at half-maximal effect. The following applies: SH-SY5Y cells AChE activity, colorimetric (Ellman); series mostly up to 115 µM. In short, it runs like this: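 Colorimetric readout: DTNB quantifies thiocholine from acetylthiocholine hydrolysed by endogenous AChE of SH-SY5Y cells (2,000/well, plated overnight). Compound pretreatment 30 min, substrate incubation 90 min, both 37 C.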

The target is the same in assay [2]. The assay can be described thus: Acetylcholinesterase (AChE) small molecule antagonists: enzyme-based qHTS assay (AID 1347397). Also: nearly all actives have a fitted effect of over 55% in size. The following applies: Potency: AChE enzyme activity inhibition; outcome: AChE enzyme activity inhibition; series mostly up to 115 µM. In outline:
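Absorbance-based detection of thiocholine with DTNB served as the read-out. Recombinant human AChE was exposed to compound for 30 min at RT before a 10 min RT incubation with acetylthiocholine.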

The target is the same in assay [3]. The assay can be described thus: Acetylcholinesterase (AChE) small molecule antagonists: enzyme-based qHTS assay with human liver microsomes (AID 1347399). Also: nearly all actives have a fitted effect of over 60% in size. As to conditions: Potency: qHTS inhibition; outcome: qHTS inhibition; series mostly up to 115 µM. In outline: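 Recombinant human AChE (50 mU/mL in the enzyme mix) and human liver microsomes (0.25 mg/mL final) were preincubated with compound and NADPH (0.25 mg/mL final) for 30 min at 37 C. Acetylthiocholine/DTNB was then added; thiocholine was read colorimetrically after 10 min at room temperature.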

The record followed here is PubChem BioAssay (Tox21).

Results filed as inconclusive are left out. Active and inactive are the calls of the source. Calls follow the shape of the full dose curve.

Acetylcholinesterase (Homo sapiens), sequence (P22303 whole entry, looked up): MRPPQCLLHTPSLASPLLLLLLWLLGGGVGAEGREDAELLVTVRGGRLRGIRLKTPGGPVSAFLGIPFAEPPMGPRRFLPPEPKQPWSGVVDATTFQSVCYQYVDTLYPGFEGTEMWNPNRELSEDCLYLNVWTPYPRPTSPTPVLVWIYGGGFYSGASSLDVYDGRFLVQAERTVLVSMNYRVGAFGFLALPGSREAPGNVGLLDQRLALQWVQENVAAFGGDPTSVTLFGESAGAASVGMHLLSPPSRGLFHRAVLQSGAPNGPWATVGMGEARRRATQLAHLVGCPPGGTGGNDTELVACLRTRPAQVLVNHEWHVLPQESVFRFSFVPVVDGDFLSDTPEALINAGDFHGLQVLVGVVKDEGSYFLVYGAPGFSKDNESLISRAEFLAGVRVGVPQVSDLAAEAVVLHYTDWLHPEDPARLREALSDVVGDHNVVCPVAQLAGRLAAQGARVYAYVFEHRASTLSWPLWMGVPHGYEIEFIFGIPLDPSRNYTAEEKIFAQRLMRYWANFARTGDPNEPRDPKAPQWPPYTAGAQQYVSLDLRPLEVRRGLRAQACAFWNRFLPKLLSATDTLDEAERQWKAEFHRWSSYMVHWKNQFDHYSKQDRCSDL

As for `CCCCCCCCCCCCCC(=O)OCC(O)CO` (stereo not given), the Potency entry in assay [1], in assay [2] and in assay [3] was “inactive” each time.

With `COc1ccccc1OCCNCC(O)COc1cccc2[nH]c3ccccc3c12` (stereo not given), the Potency result in assay [1], in assay [2] and in assay [3] was “inactive” each time.

As for `CCCCCCCC/C=C/CCCCCCCC1=NCCN1CCO`, the Potency result in assay [1], in assay [2] and in assay [3] was “inactive” in each case.

Regarding `CCCCCCCCCCOCC(O)CN` (stereo not given), the Potency entry in assay [1], in assay [2] and in assay [3] was “inactive” in each case.

For the compound `NC1[C@H]2CN(c3nc4c(cc3F)c(=O)c(C(=O)O)cn4-c3ccc(F)cc3F)C[C@@H]12` (stereo not given in full), the compound was called inactive in assay [1], in assay [2] and in assay [3].

For `CCN(CC)CCOC(=O)C(Cc1cccc2ccccc12)CC1CCCO1` (stereo not given), the Potency result in assay [1], in assay [2] and in assay [3] was “inactive” throughout.

With `CCCCCOC(=O)c1ccc(O)cc1`, the Potency entry in assay [1], in assay [2] and in assay [3] was “inactive” throughout.

`CC(C(O)c1ccccc1)N(C)CCOC(c1ccccc1)c1ccccc1` (stereo not given): the Potency result in assay [1], in assay [2] and in assay [3] was “inactive” in each case.

In the case of `CN1CCN(Cc2cc(-c3ccc4[nH]c(=O)oc4c3)co2)[C@@H](c2ccc(F)cc2)C1`, the Potency entry in assay [1], in assay [2] and in assay [3] was “inactive” each time.

For the compound `C(/C=C/C=C/Nc1ccccc1)=Nc1ccccc1`, the Potency in assay [1] is 35.6 µM (active). Also, the Potency result in assay [2] and in assay [3] was “inactive” in each case.

On to `CC1=C(/C=C/C(C)=C/C=C/C(C)=C/C=O)C(C)(C)CCC1`, for which the Potency entry in assay [1], in assay [2] and in assay [3] was “inactive” in each case.

Take `C=CC(=O)OCCOCC(CC)(COCCOC(=O)C=C)COCCOC(=O)C=C`: the Potency entry in assay [1], in assay [2] and in assay [3] was “inactive” throughout.

Consider `COc1ccccc1N=Nc1c(S(=O)(=O)O)cc2cc(S(=O)(=O)O)cc(NC(C)=O)c2c1O`, for which the Potency entry in assay [1], in assay [2] and in assay [3] was “inactive” in each case.

Turning to `CN[C@H]1CC[C@@H](c2ccc(Cl)c(Cl)c2)c2ccccc21`, the Potency entry in assay [1], in assay [2] and in assay [3] was “inactive” each time.

As for `O=C(/C=C/c1ccccc1)NCCO`, the Potency result in assay [1], in assay [2] and in assay [3] was “inactive” in each case.

For `Cc1ccc(C(=O)C(=O)O)cc1C`, the Potency entry in assay [1], in assay [2] and in assay [3] was “inactive” in each case.

`CN(C/C=C/c1ccccc1)Cc1cccc2ccccc12`: the outcome in assay [1], in assay [2] and in assay [3] was inactive.

`CCc1nn(CCCN2CCN(c3cccc(Cl)c3)CC2)c(=O)n1CCOc1ccccc1`: the Potency entry in assay [1], in assay [2] and in assay [3] was “inactive” each time.

`NC/C=C/C(=O)O`: the Potency entry in assay [1], in assay [2] and in assay [3] was “inactive” each time.

For `Cc1cccc(Br)c1`, the Potency entry in assay [1], in assay [2] and in assay [3] was “inactive” each time.

Consider `Cc1ccsc1/C=C/C1=NCCCN1C`, for which, in assay [1], the Potency was 17.4 µM (active). In addition, the Potency entry in assay [2] and in assay [3] was “inactive” throughout.

As to `CN(C)CCCSc1ccccc1NC(=O)/C=C/c1ccccc1`, the Potency entry in assay [1], in assay [2] and in assay [3] was “inactive” each time.

With `CCOc1ccccc1OCC`, the Potency result in assay [1], in assay [2] and in assay [3] was “inactive” throughout.

For the compound `CCNC(=O)C(C)OC(=O)Nc1ccccc1` (stereo not given), the Potency result in assay [1], in assay [2] and in assay [3] was “inactive” in each case.

As to `Nc1cc(C(=O)O)ccc1Cl`, the Potency result in assay [1], in assay [2] and in assay [3] was “inactive” in each case.

`Nc1ccc(N=Nc2ccccc2)c(N)c1`: the Potency entry in assay [1], in assay [2] and in assay [3] was “inactive” in each case.

In the case of `O=C1OC(=O)c2cc([N+](=O)[O-])ccc21`, the Potency entry in assay [1], in assay [2] and in assay [3] was “inactive” in each case.

Take `C=C(C)C(=O)NCCCN(C)C`: the Potency entry in assay [1], in assay [2] and in assay [3] was “inactive” each time.

Regarding `Oc1cc2ccccc2c2ccccc12`, the Potency result in assay [1], in assay [2] and in assay [3] was “inactive” throughout.

For the compound `CC(=O)C(C)=O`, the Potency entry in assay [1], in assay [2] and in assay [3] was “inactive” in each case.

For `O=C1C=CC(=O)N1c1ccc(Cc2ccc(N3C(=O)C=CC3=O)cc2)cc1`, the Potency entry in assay [1], in assay [2] and in assay [3] was “inactive” in each case.

Consider `O=C1CCCCO1`, for which the Potency entry in assay [1], in assay [2] and in assay [3] was “inactive” throughout.

With `CN(C)CCOC(c1ccc(Cl)cc1)c1ccccn1` (stereo not given), the Potency entry in assay [1], in assay [2] and in assay [3] was “inactive” each time.

Turning to `COC(=O)c1ccc(OC)cc1`, the Potency result in assay [1], in assay [2] and in assay [3] was “inactive” each time.

Regarding `Nc1nc2ccccc2n1Cc1ccc(F)cc1`, the Potency entry in assay [1], in assay [2] and in assay [3] was “inactive” throughout.
